A selection: hits, their analogues and other compounds. The true share with any hit is near 19%.
ELG1 repair inh: inhibitors of ELG1-dependent DNA repair in HEK293T cells; HEK293T ELG1-luciferase reporter, luminescence, 16 h; DNA damage induced by 5-fluorouridine; Potency, µM (highest dose often 46.1 µM), for inactives: at the top dose activity change, negative = inhibition, usual class: inhibitors; actives 2.3% (n = 330,000); AID 504467; also: potency is read from the fitted curve at half-maximal effect; nearly all actives have a fitted effect of over 55% in size
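DMSO vehicle served as the neutral condition. Each well held 2,000 cells given 5-fluorouridine plus compound; after 16 hr at 37 °C/5% CO2, ONE-Glo was added and luciferase measured 30 min later.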
DT40 TDP1 CPT: growth inhibition of DT40 Tdp1-/-;hTDP1 cells with camptothecin (screen for TDP1 inhibitors); chicken DT40 Tdp1-/-;hTDP1 cells + 20 nM CPT, ATP luminescence, 48 h; Potency, µM (series often up to 46.2 µM), without a hit: at the top dose activity change, negative = growth inhibition, hits mostly inhibitors; actives 12% (n = 420,000); AID 686979; also: potency is read from the fitted curve at half-maximal effect; nearly all actives have a fitted effect of over 55% in size
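Cell growth measured by CellTiter-Glo luminescence after a minimum 48 h, 37 C compound exposure with 20 nM CPT in Tdp1-knockout DT40 cells stably expressing hTDP1, seeded 400/well; qHTS titration format.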
Giardia killer: Giardia lamblia killing; Giardia lamblia trophozoite viability; activity change, % at 7.66 µM, hits read low; actives 0.15% (n = 340,000); in the data active = activity change below about -80%; inconclusive = between about -30% and that limit;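 also: parasites exposed to compound for two days anaerobically before the ATP read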
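Each well holds 100 Giardia trophozoites and compound. After two days (48 hrs) at 37 deg C in anaerobic conditions, ATP is quantified by luminescence.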
IL1B secr inh: inhibitors of inflammasome signaling (IL-1 beta secretion); activity change, % at 57.5 µM; THP-1 LPS/ATP IL-1B secretion, AlphaLISA, 16 h; hits give low values; actives 4.7% (n = 360,000); in the data active = activity change below about -50%; inconclusive = mostly about -30% to -49%
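THP-1 cells pretreated 1 hr with compounds (up to 57.5 uM final), then stimulated with LPS (250 ng/mL final) plus ATP (1.25 mM final); secreted IL-1B measured by AlphaLISA after 16 hr, decreased signal indicating inhibition.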
TDP1 block: blocks human tyrosyl-DNA phosphodiesterase 1. Q9NUW8. recombinant TDP1, AlphaScreen DNA substrate cleavage. Potency, µM (doses to about 130 µM), without a hit: at the top dose activity change, negative = inhibition, hits mostly inhibitors. actives 0.28% (n = 350,000); also: potency is read from the fitted curve at half-maximal effect; nearly all actives have a fitted effect of over 40% in size
Target sequence (Q9NUW8 whole entry, looked up): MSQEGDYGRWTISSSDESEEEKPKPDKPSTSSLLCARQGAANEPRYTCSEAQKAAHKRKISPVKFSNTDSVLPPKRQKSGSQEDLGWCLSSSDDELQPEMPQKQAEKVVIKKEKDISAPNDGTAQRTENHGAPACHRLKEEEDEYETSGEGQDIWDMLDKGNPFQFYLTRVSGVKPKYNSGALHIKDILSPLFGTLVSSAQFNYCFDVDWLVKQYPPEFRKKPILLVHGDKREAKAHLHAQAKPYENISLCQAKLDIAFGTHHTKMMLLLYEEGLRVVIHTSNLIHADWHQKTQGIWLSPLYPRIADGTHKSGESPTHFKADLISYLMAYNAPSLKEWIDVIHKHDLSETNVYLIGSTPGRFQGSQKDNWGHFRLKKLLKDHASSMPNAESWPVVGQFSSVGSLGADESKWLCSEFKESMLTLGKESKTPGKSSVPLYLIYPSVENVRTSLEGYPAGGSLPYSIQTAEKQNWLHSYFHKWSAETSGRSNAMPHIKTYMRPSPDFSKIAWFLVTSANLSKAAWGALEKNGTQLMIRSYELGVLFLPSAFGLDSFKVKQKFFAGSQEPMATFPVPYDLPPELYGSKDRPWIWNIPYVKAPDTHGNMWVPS
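Signal: AlphaScreen proximity between streptavidin donor and anti-FITC acceptor beads on intact substrate. Reaction: Tdp1 1 nM, substrate 15 nM final, 5 min RT after 15 min compound preincubation.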
DT40 TDP1 no CPT: qHTS for Inhibitors of human tyrosyl-DNA phosphodiesterase 1 (TDP1): qHTS in cells in absence of CPT | DT40 Tdp1-/- hTDP1 cells, no CPT, ATP luminescence, 48 h | Potency, µM (doses to about 46.2 µM), without a hit: at the top dose activity change, negative = growth inhibition, usual class: inhibitors | actives 15% (n = 420,000) | AID 686978, 2013; also: potency is read from the fitted curve at half-maximal effect; nearly all actives have a fitted effect of over 55% in size
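Chicken DT40 Tdp1-/- cells stably complemented with human TDP1 were seeded at 400 cells/well with DMSO in place of 20 nM camptothecin. After compound pinning, cells grew at least 48 hr at 37 °C; viability read by CellTiter-Glo luminescence.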
Starred values were filed as active, the others as inactive; i = inactive; ? = inconclusive; . = not tested or not shown; [ ] = dose if it differs, or a comment. Unless noted, calls follow the shape of the dose curve; as a rule, active = well fitted curve in the direction sought with a large enough effect; inconclusive = small, poorly fitted or top-dose-only effect, or another doubt; inactive = no such curve, though single readings can be large; an effect the other way counts as inactive or inconclusive. % is scaled to controls: 0 for no effect and ±100 for the full control effect.

SMILES	ELG1 repair inh	DT40 TDP1 CPT	Giardia killer	IL1B secr inh	TDP1 block	DT40 TDP1 no CPT
Cc1ccc2cc(CNC(C)(C)C)c(=O)[nH]c2c1	?	-3.3%	9.8	8.6	9.5%	-9.8%
NC1=NC[C@@H](Cc2ccc(O)cc2)N1CCC12CC3CC(CC(C3)C1)C2	.	20.6µM*	-13.6	-6.3	.	20.6µM*
O=C(CCS(=O)(=O)c1ccc(F)cc1)Nc1nnc(-c2ccc(F)cc2)o1	-6.4%	13µM*	-12.7	?	-5.1%	16.4µM*
COc1ccccc1CN1CCC2(CC1)CCN(S(=O)(=O)c1ccccc1)CC2	.	-0.2%	.	.	.	?
O=C1C=CC(=O)N1c1ccc(Sc2ccc([N+](=O)[O-])cc2)cc1	?	.	.	.	3.8%	.
c1ccc(-c2nc(NCc3cccnc3)c3oc4ccccc4c3n2)cc1	23.1µM*	?	-11.5	-24.5	-1.0%	?
CCCOc1ccc(CNC(=O)CCCN2C(=O)CSc3c2c(C)nn3-c2ccccc2)cc1	.	20.6µM*	.	.	4.5%	?
CC1(C)Cc2c(sc(NC(=O)COc3ccc(Cl)cc3Cl)c2C(N)=O)C(C)(C)N1	?	?	5.9	-15.6	0.9%	?
O=C(NCc1ccccc1)C12CC3CC(CC(C3)C1)C2	-0.1%	-2.2%	16.4	-10.3	-2.3%	-14.3%
COc1ccc2[nH]cc(C(=O)CN3CCCC(C)C3)c2c1 (stereo not given)	8.8%	-24.4%	14.7	4.2	-4.1%	-20.9%
CCOC(=O)c1cc2sccc2n1CC(=O)N1CCc2ccccc21	5.3%	4.61µM*	4.4	-3.6	4.2%	11.6µM*
COc1cccc(O)c1CN1CCC(C(=O)Nc2ccc(Oc3cccnc3)cc2)CC1	-0.5%	20.6µM*	6.9	4.9	7.5%	13µM*
O=C(O)c1cccnc1SCC(=O)N1CCCc2ccccc21	?	-8.9%	16.5	24.1	.	3.1%
CC1=C(C(=O)OC2CCCCCC2)C(c2c(F)cccc2Cl)CC(=O)N1 (stereo not given)	.	?	.	.	0.0%[12.3 µM]	16.4µM*
Cc1ccc(-n2cc(CN3CCC(CO)(Cc4ccccc4)CC3)cn2)cc1	3.2%	.	.	.	.	.
Cc1ccnc(NC(=O)C2CCCN(S(=O)(=O)c3ccc4[nH]c(=O)ccc4c3)C2)c1 (stereo not given)	0.6%	-2.7%	-13.6	-2.8	0.7%	24.3%
Cc1cc(C(=O)N/N=C/c2cccs2)no1	?	?	5.1	19.7	2.6%	?
O=C(O)CNc1nc(-c2ccccc2)nc2c1oc1ccccc12	3.5%	-12.3%	-12.6	71.1	2.8%	16.8%
COc1cc(Cl)ccc1OCc1cc(C(=O)N2C[C@H]3CC[C@H]2C3)no1	?	?	-5.9	0.0	3.7%	-24.8%
CCNC(=O)C1(C)CCCN1C(=O)c1cc(OC)c(OC)c(OC)c1 (stereo not given)	.	-0.9%	.	30.5	.	1.8%
COc1ccc(CCn2c(=S)[nH]c(=O)c3cccnc32)cc1OC	.	0.224µM*	.	.	.	0.1µM*
COC(=O)C(C)N(C(=O)c1ccc(Cl)cc1)c1c(C)cccc1C (stereo not given)	-1.0%	14.6µM*	10.5	4.7	0.0%	?
CCOc1cc(/C=C/C(=O)OCC(=O)NC2CCS(=O)(=O)C2)ccc1OCc1ccccc1 (stereo not given)	25.0%	22.1%	-9.7	13.5	0.0%	-9.4%
Cc1cccc(Nc2ccncc2S(N)(=O)=O)c1	.	0.3%	-6.9	5.3	.	-5.1%
COC(=O)CCC(=O)N1CCC(Oc2cccc(C(=O)NCc3ccccn3)c2)CC1	.	-21.9%	.	25.8	.	-12.1%
SMILES	ELG1 repair inh	DT40 TDP1 CPT	Giardia killer	IL1B secr inh	TDP1 block	DT40 TDP1 no CPT
Cc1ccc(S(=O)(=O)c2cn(C)c3cc(N4CCN(C)CC4)c(F)cc3c2=O)cc1	2.5%	?	7.3	-96.9*	6.8%	?
CCCCc1ccc(N2C(=O)[C@@H]3C(CC(N)=O)NC4(C(=O)Nc5ccc(F)cc54)[C@@H]3C2=O)cc1 (stereo not given in full)	-0.5%	5.5%	-0.3	-15.1	0.0%	0.3%
C#CCOCCOCCOCCNc1nc(N2CCN(C(=O)CCCCCCCCCCNC(=O)[C@H]([C@@H](C)CC)n3cc(CCCCN=C(N)N)nn3)CC2)nc(N2CCN(C(=O)CCCCCCCCCCNC(=O)[C@H](CCCCN)n3cc(C)nn3)CC2)n1	?	23.1µM*	-22.8	-111.8*	14.8%	8.2µM*
O=C(CCCN1C(=O)/C(=C/c2ccccc2Cl)SC1=S)NNC(=O)c1ccccc1	-15.9%	18.4µM*	-12.0	-102.4*	0.0%	16.4µM*
CCCOc1ccc2oc(=O)c3c(c2c1)CCCN3C(=O)CN1CCN(c2ncccn2)CC1	6.4%	18.4µM*	3.1	5.5	3.9%	?
C=CCn1c(O)c(N=NC(=S)Nc2cccc(OC)c2)c2ccccc21	16.2%	3.26µM*	-10.1	19.9	10.5%	2.91µM*
Cc1ccc(CCNc2nc3ccccc3c3nc(-c4cccnc4)nn23)cc1	.	-23.3%	.	.	1.0%	?
COc1ccccc1-c1cnn2c(NCCc3ccccc3)cc(C)nc12	?	3.8%	-8.4	?	.	?
CCOC(=O)N1CCN(C(=O)COc2ccc(S(=O)(=O)NC3CCCCC3)cc2C)CC1	?	?	10.3	1.1	-1.1%	18.4µM*
O=C1NC(Cc2ccc(O)cc2)c2nc3cc(F)ccc3c(=O)n2-c2cc3ccccc3cc21 (stereo not given)	.	?	.	?	.	7.31µM*
CCCCC(=O)N(C)c1c(CC)nc2c(OCCOc3ccc(F)cc3)cccn12	.	14.6µM*	.	-22.9	.	18.4µM*
Cc1onc(-c2ccccc2Cl)c1C(=O)N1CCN(C)CC1	8.6%	8.5%	-10.6	29.8	-10.0%	-3.2%
O=C(NCc1ccco1)c1ccc(C(=O)NCc2ccco2)s1	-9.6%	?	-2.7	-16.6	3.9%	25.9µM*
Cc1cc(C)c(NC(=O)C2CCCN2C(=O)NC2CCCCC2)c(C)c1 (stereo not given)	-3.4%	13.2%	3.1	10.5	5.4%[56.1 µM]	-25.0%
O=C(NCc1ccccc1)c1c(Cl)nc(Cl)c(Cl)c1Cl	?	?	-6.4	-107.4*	.	18.4µM*
COc1ccc(N(CC(=O)NCc2ccc(C)cc2)S(=O)(=O)c2ccccc2[N+](=O)[O-])c(OC)c1	-9.6%	?	-0.4	?	3.0%	23.1µM*
CCOC(=O)Nc1c(C(=O)OC)[nH]c2cccc(OC)c12	4.3%	-1.2%	14.5	4.8	2.3%	23.3%
O=C(/C=C/c1ccccc1)c1ccc(NC2=NCCCS2)cc1	?	14.6µM*	-5.8	-101.6*	2.6%	11.6µM*
COc1cc(C(=O)NCC(c2ccccc2)N(C)C)ccc1OCC(=O)N1CCOCC1 (stereo not given)	-1.0%	-6.2%	-10.6	2.2	1.2%	-10.7%
COc1ccc2c(c1)O/C(=C\c1sccc1C)C2=O	?	?	-17.3	i	-3.2%	18.4µM*
c1ccc(-n2nnnc2Oc2ccc(-n3ccnc3)cc2)cc1	-19.2%	-13.2%	-2.3	-64.4*	7.7%	-9.1%

High-throughput results (PubChem BioAssay)
